Screening results as filed in PubChem BioAssay.
Sampled rows, rich in hits. Any-hit rate of the full collection: about 2.4%.
POLB inh – qHTS Assay for Inhibitors of DNA Polymerase Beta. Potency, µM (top dose mostly 114 µM), for the others: top-dose activity change, negative = inhibition, hits mostly inhibitors. actives 1.3% (n = 340,000). Pol beta primer extension/strand displacement, fluorescence kinetic; further: on the % scale 0 is the no-effect control and ±100 the full control effect
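Curves were derived by four-parameter Hill fits of normalized qHTS data. The kinetic fluorescent primer-extension read was taken at 0 and 10 min after 50 nM substrate, following a 15 min room-temperature preincubation of 10 nM enzyme with compounds.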
POLH inh – qHTS for Inhibitors of Polymerase Eta. actives 1.2% (n = 390,000). recombinant Pol eta, fluorescent DNA replication assay. Potency, µM (top dose mostly 114 µM), without a hit: top-dose activity change, negative = inhibition, most hits filed as inhibitors. AID 588591, 2011. DNA polymerase eta (Homo sapiens), Q9Y253; further: on the % scale 0 is the no-effect control and ±100 the full control effect
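Pol eta (10 nM) was preincubated with compounds for 15 min at room temperature, after which fluorescent replication substrate (50 nM final) was added to start the reaction. Fluorescence was read kinetically at 0 and 10 min.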
FEN1 inhibitor – qHTS Assay for the Inhibitors of Human Flap endonuclease 1 (FEN1) | Potency, µM (top dose mostly 114 µM), for the others: at the highest dose activity change, negative = inhibition, actives largely listed as inhibitors | actives 0.35% (n = 390,000) | Recombinant FEN1 flap cleavage, fluorescence, 15 min | AID 588795, 2011; further: on the % scale 0 is the no-effect control and ±100 the full control effect; nearly all actives have a fitted effect of over 65% in size
Target sequence (P39748 whole entry, looked up): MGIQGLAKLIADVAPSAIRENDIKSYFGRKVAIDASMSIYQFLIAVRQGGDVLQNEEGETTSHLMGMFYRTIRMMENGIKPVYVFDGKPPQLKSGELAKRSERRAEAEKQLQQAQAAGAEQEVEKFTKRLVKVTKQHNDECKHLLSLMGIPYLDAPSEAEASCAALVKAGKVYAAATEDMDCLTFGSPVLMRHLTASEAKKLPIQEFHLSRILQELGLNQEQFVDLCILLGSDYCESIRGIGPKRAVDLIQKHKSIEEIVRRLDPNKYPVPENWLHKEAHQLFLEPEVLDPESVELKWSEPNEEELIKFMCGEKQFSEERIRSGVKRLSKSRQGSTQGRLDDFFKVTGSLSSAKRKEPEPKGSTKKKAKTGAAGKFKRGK
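Enzyme 10 nM, 15 min RT preincubation with compound; start with substrate 50 nM final; reads at 0 and 15 min; qHTS titration, four-parameter Hill fit.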
Pol kappa inh – qHTS for Inhibitors of Polymerase Kappa. actives 0.53% (n = 400,000). Potency, µM (doses to about 107 µM), for the others: top-dose activity, negative = inhibition, hits mostly inhibitors. purified Pol kappa, fluorescent DNA synthesis assay, 10 min; further: on the % scale 0 is the no-effect control and ±100 the full control effect
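50 nM final substrate added after 15 min RT preincubation of 10 nM Pol kappa with compound; fluorescence read at 0 and 10 min.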
WRN helicase inh – qHTS for Inhibitors of WRN Helicase. Bifunctional 3'-5' exonuclease/ATP-dependent helicase WRN (Homo sapiens), Q14191. Potency, µM (highest dose often 114 µM), without a hit: at the top dose activity change, negative = inhibition, most hits filed as inhibitors. actives 0.46% (n = 360,000). WRN helicase unwinding, fluorescent forked duplex, kinetic; further: on the % scale 0 is the no-effect control and ±100 the full control effect; nearly all actives have a fitted effect of over 55% in size
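Kinetic red-fluorescence monitoring (525/598 nm) tracks WRN helicase activity after 100 nM fluorophore-quencher forked duplex and 2 mM ATP are added to 20 nM enzyme pretreated 15 min at room temperature with compound.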
Pol iota inh – qHTS for Inhibitors of Polymerase Iota; DNA polymerase iota (Homo sapiens), Q9UNA4; Pol iota fluorescent replication assay, 10 min; Potency, µM (highest dose often 115 µM), for inactives: at the top dose activity, negative = inhibition, actives largely listed as inhibitors; actives 1% (n = 390,000); AID 588590, 2011
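Fluorescent replication assay read twice, at 0 min and 10 min after adding 50 nM (final) substrate. Enzyme (10 nM) and compounds were first incubated 15 min at room temperature; enzyme-free buffer wells were negative controls.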
Active calls of the source: *; [ ] = dose if it differs, or a comment. The call rests on the fitted dose curve; in most records, active means well fitted curve in the direction sought with a large enough effect; inconclusive means small, poorly fitted or top-dose-only effect, or another doubt; inactive means no such curve, though single readings can be large; an effect the other way counts as inactive or inconclusive. Potency means the concentration at half of the fitted maximal effect.

For COc1ccc(Br)cc1C1C(C(=O)Nc2ccc(C)cc2C)=C(C)Nc2ncnn21 (stereo not given) the results were POLB inh -22%, POLH inh -11%, FEN1 inhibitor -7%, Pol kappa inh -18% and Pol iota inh 3%.
For O=C(CSc1nc(NS(=O)(=O)c2ccccc2)cc(=O)[nH]1)Nc1ccc(F)cc1 the results were POLB inh 25µM*, POLH inh inconclusive, FEN1 inhibitor inconclusive, Pol kappa inh 50µM*, WRN helicase inh inconclusive and Pol iota inh 18µM*.
`Cc1cc2nc(-c3cccnc3SCC(=O)NCc3ccco3)[nH]c2cc1C` gave POLB inh 50µM*, POLH inh -19%, FEN1 inhibitor -18%, Pol kappa inh -3%, WRN helicase inh -17% and Pol iota inh 7%.
C#Cc1ccc([C@@H]2C=C(C(=O)OCC=C)O[C@H](OCCCCO)C2)cc1 was read as POLB inh 18µM*, POLH inh inconclusive, FEN1 inhibitor inconclusive, Pol kappa inh inconclusive, WRN helicase inh -20% and Pol iota inh inconclusive.
Screening Nc1ccc(C(=O)Nc2ccc(OC(F)(F)C(F)F)c(NC(=O)c3ccc(N)cc3)c2)cc1 returned POLB inh 5%[57.1 µM], POLH inh inconclusive, FEN1 inhibitor 6%, Pol kappa inh -15%, WRN helicase inh -21% and Pol iota inh -7%.
`CN(Cc1cnc2nc(N)nc(N)c2n1)c1ccc(C(=O)N[C@H](CCC(=O)O)C(=O)O)cc1` gave Pol kappa inh -4%[12 µM].
O=C1NNC(c2ccccc2)=N/C1=C\c1ccccc1Cl was read as POLB inh -3%, POLH inh -32%, FEN1 inhibitor 2%, Pol kappa inh 1%, WRN helicase inh -34% and Pol iota inh inconclusive.
COc1cccc(N2CC(NC(=O)CCCc3ccccc3)CC2=O)c1 (stereo not given) was read as POLB inh 0%, POLH inh 11%, FEN1 inhibitor 20%, Pol kappa inh -10%[60.1 µM] and Pol iota inh 2%.
For CC(=O)N1c2ccc(S(=O)(=O)NCC3CCC(C(=O)Nc4cccc(C)c4C)CC3)cc2CC1C (stereo not given) the results were POLB inh 22µM*, POLH inh -19%, FEN1 inhibitor 18%, Pol kappa inh -20% and Pol iota inh inconclusive.
For N#C/C(=C\c1ccc(O)c(O)c1)C(=O)N1CCc2ccccc21 the results were POLH inh 40µM*, FEN1 inhibitor inconclusive, Pol kappa inh 0%, WRN helicase inh 18µM* and Pol iota inh inconclusive.
For Cc1ccc(SCc2ccc(C(=O)NCc3ccncc3)cc2)cc1 the results were POLB inh inconclusive, POLH inh inconclusive, FEN1 inhibitor -1%, Pol kappa inh -2%, WRN helicase inh -8%[11.6 µM] and Pol iota inh 28µM*.
Screening Cc1cc(SCC(=O)Nc2ccc(F)cc2F)nc(=O)[nH]1 returned POLB inh 16µM*, POLH inh inconclusive, FEN1 inhibitor 17%, Pol kappa inh -12%[60.1 µM] and Pol iota inh inconclusive.
